# High-throughput results from PubChem.
# Most compounds without a hit are left out; they make up all but 11% or so of the library.
# HPGD inh – qHTS Assay for Inhibitors of HPGD (15-Hydroxyprostaglandin Dehydrogenase). 15-hydroxyprostaglandin dehydrogenase [NAD(+)] (Homo sapiens), P15428. purified HPGD, NADH fluorescence kinetic, PGE2 substrate. Potency, µM, for the others: at the highest dose activity change, negative = inhibition, hits mostly inhibitors. 150,000 compounds, 4.3% hits. AID 894, 2007; note: potency is the fitted concentration of half-maximal effect
#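 20 nM HPGD preincubated 15 min at room temperature with compound in 50 mM Tris-HCl pH 8, 0.01% Tween 20. Started with 1 mM NAD+ and 30 uM prostaglandin E2; NADH fluorescence (360/450 nm) read 5 times over 30-s intervals, last minus first.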
# PNC inhibitor – High Content Assay for Compounds that inhibit the Assembly of the Perinucleolar Compartment; PC3M PTB-GFP, PNC prevalence imaging, 16 h; stronger effect = lower value; activity change (PNC), negative = inhibition, % at 10 µM; 140,000 compounds, 3.1% hits;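 active = readout at or below -70, meaning at least 70% loss of cells showing the perinucleolar compartment, a nuclear body marking cancer cells; inconclusive = readout between -30 and a set limit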;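 note: plate controls were DMSO wells for no effect and camptothecin positive control wells for full effect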
#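 Compounds are pinned in duplicate onto adhered PC3M cells stably expressing GFP-tagged PTB and incubated 16 h at 37 C. Cells are then fixed, nuclei stained with Hoechst, and PNC-positive cells counted.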
# ALDH1A1 inh – qHTS Assay for Inhibitors of Aldehyde Dehydrogenase 1 (ALDH1A1) | Aldehyde dehydrogenase 1A1 (Homo sapiens), P00352 | Purified ALDH1A1, NADH fluorescence, propionaldehyde substrate | Potency, µM (doses to about 75.3 µM), for inactives: top-dose activity, negative = inhibition, usual class: inhibitors | 220,000 compounds, 7.3% hits | AID 1030, 2008;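 note: potency is the fitted concentration of half-maximal effect; plate controls were no enzyme wells and a reference inhibitor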
# Target sequence (P00352 whole entry, looked up): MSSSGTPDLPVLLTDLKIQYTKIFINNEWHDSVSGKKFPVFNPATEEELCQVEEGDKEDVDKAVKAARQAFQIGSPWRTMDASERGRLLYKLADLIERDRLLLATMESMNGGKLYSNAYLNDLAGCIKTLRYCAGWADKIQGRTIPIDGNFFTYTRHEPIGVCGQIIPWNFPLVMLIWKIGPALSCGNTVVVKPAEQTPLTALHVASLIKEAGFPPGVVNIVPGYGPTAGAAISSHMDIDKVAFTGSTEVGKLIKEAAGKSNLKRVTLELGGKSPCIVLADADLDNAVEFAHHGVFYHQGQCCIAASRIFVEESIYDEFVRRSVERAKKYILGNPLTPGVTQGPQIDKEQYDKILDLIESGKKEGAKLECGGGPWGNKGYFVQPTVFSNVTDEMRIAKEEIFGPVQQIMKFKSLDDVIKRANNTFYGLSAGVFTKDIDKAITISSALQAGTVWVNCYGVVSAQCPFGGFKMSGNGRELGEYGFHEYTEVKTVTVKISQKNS
# * hit, by the source's call; ? = inconclusive; nt = no result shown; [ ] = remark or other dose. Unless noted, calls come from the whole dose curve; as a rule, active = well fitted inhibition curve with a large enough effect (not every such curve was filed as active); inconclusive = small, poorly fitted or top-dose-only effect, or another doubt; inactive = no such curve, though single readings can be large or run the other way. Unless noted, % is set by controls: 0 for no effect and ±100 for the full control effect.
SMILES,HPGD inh,PNC inhibitor,ALDH1A1 inh
Cc1ccc(S(=O)(=O)Nc2ccc3c(c2)CCC3)cc1,-18%,-12,11µM*
CCOC(=O)c1ccc(NC(=O)c2ccccc2C)cc1,-12%,27,?
O=C(CCl)Nc1ccccc1Sc1ccc(Cl)cc1,-11%,25,4µM*
O=C(CN1CCN(C(=O)c2ccccc2F)CC1)Nc1ccc(Br)cc1,-6%,8,?
CCOC(=O)c1nc(NCc2ccccc2F)c2ccccc2n1,nt,nt,-14%
CCN(CC)C(=N)N1c2ccccc2CCC1C (stereo unspecified),nt,nt,11%
CCc1cc(-c2n[nH]c(=S)n2C(C)c2ccccc2)cs1 (stereo unspecified),16µM*,38,0.56µM*
Cc1ccccc1-c1cc(C(=O)Nc2sc(C(=O)OC(C)C)c(C)c2C#N)c2ccccc2n1,16µM*,?,8.9µM*
COc1cccc2cc(C(=O)N3CCc4ccccc43)c(=O)oc12,-5%,4,3%
CCCCCOc1ccc(CSC(=N)N)cc1[N+](=O)[O-],1%,?,-4%
CC(C)(C)OC(=O)N1CC=C2C(C#N)=C(N)C(C#N)(C#N)[C@H](c3cccnc3)[C@H]2C1,-13%,?,?
CC(=O)N1C2(C=CC1(C)C(=O)NCc1ccc(C)o1)CCCCC2 (stereo unspecified),-10%,nt,22µM*
CC1=C(n2nnc3ccccc32)C(c2ccccc2)C(C#N)=C(N)O1 (stereo unspecified),?,?,13µM*
COCCNC(=O)c1ccc(Cc2nc3ccccc3[nH]2)cc1,-11%,nt,15%
COc1ccc(NC(=O)COC(=O)c2ccc([N+](=O)[O-])o2)cc1Cl,nt,nt,22µM*
COc1ccccc1N(CC(=O)NCc1ccccc1)C(=O)CCC(=O)Nc1cc(C)ccn1,-1%,2,3%
CC(=O)Nc1ccc(S(=O)(=O)N2CCc3nc(COc4ccccc4)c4c(c3C2)CO[C@@H](C)C4)cc1,1%,nt,9%[13.5 µM]
O=C1CC(N(O)C2CC(=O)N(Cc3ccccc3)C2=O)C(=O)N1Cc1ccccc1 (stereo unspecified),32µM*,38,7.1µM*
CC(CCc1ccccc1)NC(=O)c1cncc(Br)c1 (stereo unspecified),-10%,-2,-3%
Cc1cn(C2CC3OCC3O2)c(=O)[nH]c1=O (stereo unspecified),3%,0,13%
CSc1nnc(-c2ccc([N+](=O)[O-])cc2)o1,nt,nt,-15%
O=C1C2C3C=CC(C3=C(c3ccccc3)c3ccccc3)C2C(=O)N1CCO (stereo unspecified),-5%,8,?
Cc1ccc(-c2cnn(-c3cccc([N+](=O)[O-])c3)c2N)cc1,35µM*,-87*,?
COc1ccc(S(=O)(=O)Nc2nnc(C(C)C)s2)cc1,-15%,?,?
Cc1ccc2sc(N(CCCN(C)C)C(=O)CN3C(=O)c4ccccc4C3=O)nc2c1C,nt,nt,-10%
SMILES,HPGD inh,PNC inhibitor,ALDH1A1 inh
O=C1c2ccccc2-c2nnc(-c3ccccc3)cc21,-4%,41,-6%
CC(CCCCC(=O)Nc1ccc(C(F)(F)F)cc1)NCCc1cnc[nH]1 (stereo unspecified),nt,nt,-9%
O=C(CSc1ccc(Cl)cc1)N/N=C/c1cccnc1,nt,nt,12%
CCOc1ccc(Nc2nc(Cc3nnc(SCC(=O)NCc4ccco4)n3CC)cs2)cc1,-3%,21,-16%
Cc1ccc(-n2[nH]c(C)c(/C=N/NC(=O)c3ccc([N+](=O)[O-])cc3)c2=O)c(C)c1,nt,nt,5%
COc1ccc(OC)c(C2C(C(=O)c3sc(C)nc3C)=C(O)C(=O)N2CCN2CCOCC2)c1 (stereo unspecified),nt,-7,-12%
O=C(N/C(=C\c1cccs1)C(=O)N1CCOCC1)c1cccs1,nt,nt,-1%
COc1cccc2oc(-c3ccco3)cc(=O)c12,?,35,?
CCOc1cc(NC(=S)Nc2ccccc2)c(OCC)cc1NC(=O)c1ccc(OC)cc1,-19%,?,22µM*
Cc1cc(NC(=O)CCCC(=O)NCc2cccs2)no1,-18%,23,14%
O=C(N/N=C1/CCSC1)c1cccc([N+](=O)[O-])c1,-17%,2,?
CCOC(=O)N(CC)OC(=O)Nc1ccc(Cl)cc1,-8%,-8,4.5µM*
O=S(=O)(c1ccccc1)N1CCC2(CCCN(Cc3ccncc3)C2)CC1,-7%,nt,?
COc1cccc(OC)c1OCCCOc1ccc([N+](=O)[O-])cc1Cl,16µM*,-16,-2%
Cc1nn(-c2ccc(C(=O)O)cc2)c(C)c1Oc1ccccc1O,14µM*,-10,9%
O=C(O)Cc1c[nH]c2ccc(F)cc12,-8%,nt,9%[13.5 µM]
CCN(CC)c1ccc(C=Nc2ccccc2)c(O)c1,-28%,-7,3.5µM*
CCOC(=O)Cc1cnc(NC(=O)CSc2nc(C)c(CC)c(=O)[nH]2)s1,nt,nt,2%
O=C1ON=C(c2cccc([N+](=O)[O-])c2)/C1=C/c1ccc(O)cc1,nt,nt,10µM*
CCOC(=O)c1[nH]ncc1CN1CCCC(C(=O)c2cccc3ccccc23)C1 (stereo unspecified),nt,nt,11%
CCOC(=O)c1ccc(NS(=O)(=O)c2cccc3nsnc23)cc1,-19%,-11,?
Cn1cccc1/C=N/NC(=O)c1sc2ccccc2c1Cl,-10%,22,?
Cc1ccccc1-c1cc(-c2ccccc2O)n[nH]1,?,4,10%
Cn1cc([N+](=O)[O-])c(C(=O)N(Cc2ccccc2)Cc2ccccc2)n1,-13%,17,-10%
O=C(CCS(=O)(=O)c1cccc2nonc12)N1CCN(c2ccc(F)cc2)CC1,-12%,-7,?
SMILES,HPGD inh,PNC inhibitor,ALDH1A1 inh
CC(Sc1nnc(-c2ccccc2)c(-c2ccccc2)n1)C(=O)N1CCc2ccccc21 (stereo unspecified),nt,?,7.1µM*
CN(C)NC(=O)c1cccc(Cl)c1,nt,nt,7%
NNC(=O)Cn1c2ccccc2c2ccccc21,nt,nt,-1%
Cc1oc(-c2ccc3c(c2)OCCO3)cc1C(=O)NC(CCC(=O)O)C(=O)O (stereo unspecified),14µM*,-19,7.9µM*
O=C(c1nc2ccccn2c1CNCCCn1ncc2ccccc21)N1CCCC1,nt,nt,-2%
O=[N+]([O-])c1cccc(C(=S)N2CCN(c3ccccc3F)CC2)c1,nt,nt,22µM*
Cc1c(NC(=O)C(C)OC(=O)CCc2ccccc2)c(=O)n(-c2ccccc2)n1C (stereo unspecified),nt,nt,12%
CC(O)/C=C/c1cccc[n+]1C (stereo unspecified),-11%,?,25µM*
Cc1ccccc1NC(=S)NC(NC(=O)COc1ccccc1)C(Cl)(Cl)Cl (stereo unspecified),nt,-22,?
O=C(Nc1cccc(C(F)(F)F)c1)C12CC3CC(CC(C3)C1)C2,-19%,-23,-6%
Cn1ccnc1SCC(=O)Nc1ccc(Oc2ccccc2)cc1,?,-19,-14%
N#C/C(=C/c1ccccc1[N+](=O)[O-])c1nc(C2CC2)cs1,?,-18,11µM*
O=C(/C=C/c1ccccc1)Nc1cccc(S(=O)(=O)Nc2ccccc2F)c1,2µM*,-7,0.79µM*
COc1ccc(C(=O)NCC(=O)OCC(=O)c2ccc3c(c2)OCCO3)cc1,-13%,-9,7.9µM*
